# High-throughput results as filed in PubChem BioAssay.
# CHX counter: counter-screen hit for Shiga toxin inhibitors, cycloheximide; 300,000 tested, 12% active; max response, %; cell reporter, cycloheximide protein synthesis inhibition counterscreen; in the data active = max response mostly above about 13%, no sharp cut-off; inactive = mostly below about 14%; also: read at 38.3 µM for the half of the compounds with a filed dose; 0% is about no effect
# AMA1-RON2 inh: disrupts binding of P. falciparum AMA1 to RON2 | AlphaScreen AMA1-biotinylated RON2 peptide binding | Potency, µM (titrated, usually from 58.2 µM), for the others: at the highest dose activity change, negative = inhibition, usual class: inhibitors | 360,000 tested, 0.2% active | AID 720542;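 also: potency is read from the fitted curve at half-maximal effect; 0% = vehicle wells and -100% = peptide control; nearly all actives have a fitted effect of over 45% in size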
#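 AMA1 (3D7) with his tag at 25 nM final met compounds first, then biotinylated RON2 peptide at 25 nM; detection used donor plus acceptor beads, 10 µg/mL apiece, read by AlphaScreen after 30 min at room temperature.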
# Pf growth 96h: P. falciparum growth inhibition at 96 hour, primary screen for plastid delayed-death inhibitors; P. falciparum luciferase reporter growth, 96 h; Potency, µM (series often up to 28.7 µM), without a hit: top-dose activity change, negative = inhibition, usual class: inhibitors; 320,000 tested, 6.9% active; also: potency is read from the fitted curve at half-maximal effect; % is scaled to controls: 0 for no effect and ±100 for the full control effect
#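 Readout is luminescence from an integrated firefly luciferase in P. falciparum. Red cells, 2% hematocrit and 0.05% parasitemia final, were cultured with compound through two parasite generations (96 hours) at 37 C, 5% CO2.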
# Pf growth 48h: inhibits P. falciparum growth in the first generation, 48 h; P. falciparum luciferase growth in erythrocytes, 48 h; Potency, µM (titrated, usually from 28.7 µM), without a hit: at the top dose activity change, negative = inhibition, hits mostly inhibitors; 310,000 tested, 5.9% active; AID 504832; also: potency is read from the fitted curve at half-maximal effect; % is scaled to controls: 0 for no effect and ±100 for the full control effect
#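 Cell-based growth assay: transgenic P. falciparum expressing firefly luciferase, cultured in red cells within RPMI 1640 containing 0.5% w/v Albumax, 24 mM bicarbonate and gentamycin. A drop in luciferase activity indicates inhibition.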
# HCV inhibitor: HCV inhibition; Huh7.5.1 HCVcc-Cre infection, luciferase reporter, 44 h; Potency, µM (highest dose often 41.8 µM), inactives show at the highest dose activity change, negative = inhibition, most hits filed as inhibitors; 340,000 tested, 3.4% active; AID 651820; also: potency is read from the fitted curve at half-maximal effect; % is scaled to controls: 0 for no effect and ±100 for the full control effect
#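 Seed cells (1,000/well) for 4 h; treat with compound and infect with HCVcc-Cre, moi about 0.5. Incubate 44 h, then detect luciferase activity.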
# Shiga toxin inh: inhibitors of Shiga toxin in Vero cells. Vero cells, Shiga toxin protein synthesis inhibition reporter. inhibition, % at 38.7 µM. 290,000 tested, 9.2% active. AID 2315; in the data active = inhibition mostly above about 28%, no sharp cut-off; inactive = mostly below about 43%; also: 0% is about no effect
# * hit, by the source's call; ? = inconclusive; / = not tested or not shown; [ ] = dose if it differs, or a comment. Shown are actives, neighbours in structure and some others; about 21% of the full set was active somewhere. Unless noted, calls follow the shape of the dose curve; as a rule, active = well fitted curve in the direction sought with a large enough effect; inconclusive = small, poorly fitted or top-dose-only effect, or another doubt; inactive = no such curve, though single readings can be large; an effect the other way counts as inactive or inconclusive.
SMILES,CHX counter,AMA1-RON2 inh,Pf growth 96h,Pf growth 48h,HCV inhibitor,Shiga toxin inh
CCN(CC)c1ccc(C(=O)OCc2cc(=O)oc3cc(O)ccc23)cc1,-4.4,-9.6%,4.65µM*,?,22.4µM*,-2.3
COc1ccccc1C(=O)Nc1ccc(NC(=O)c2ccco2)cn1,27.6*,9.3%,30.6%,22.5%,?,89.9*
O=C(NC1=NCCS1)c1ccc(Cl)c(S(=O)(=O)N2CCCCCC2)c1,18.5*,101.7%,-25.4%,-29.2%,-13.6%,35.5
CCc1nc2ccc(C(=O)NCCc3ccccn3)cn2c1N(CC)Cc1cccc(Br)c1,/,2.5%,/,/,/,/
CC[C@H](C)[C@H](NC(=O)[C@H](Cc1ccc(O)cc1)NC(=O)[C@@H]1CCCN1C(=O)[C@H](CCCN=C(N)N)NC(=O)[C@H](CCCN=C(N)N)NC(=O)[C@@H]1CCCN1C(=O)[C@H](CCCCN)NC(=O)[C@H](CC(N)=O)NC(=O)[C@H](CCC(N)=O)NC(=O)[C@H](Cc1ccc(O)cc1)NC(=O)[C@H](CC(C)C)NC(=O)[C@@H]1CCC(=O)N1)C(=O)N[C@@H](CC(C)C)C(=O)O,-6.7,/,/,/,/,-6.2
COc1ccc(-c2nnc(SC)o2)c(OC)c1,21.1*,-14.5%,-0.4%,100.1%,-1.7%,71.6*
Nc1ncnc2c1ncn2[C@@H]1O[C@H](C(=O)N[C@@H](CO)Cc2ccccc2)[C@@H](O)[C@H]1O,/,-8.6%,/,/,/,/
Cc1ccc(-c2nn3c(-c4ccccc4)nnc3o2)cc1,/,8.2%,/,/,/,/
COc1cc(CCC(=O)Nc2ccc(Cl)c(C(F)(F)F)c2)cc(OC)c1OC,-3.8,9.7%,?,?,?,2.6
Cn1cc(Br)c(C(=O)NC2C3CC4CC(C3)CC2C4)n1 (stereo unspecified),15.5,-0.9%,-29.2%,-17.6%,-10.9%,21.6
Cc1[nH]c2c(ccc3cccnc32)c1C,17.1*,?,18.7%,17.9%,-31.2%,41.5*
O=C(CCc1nnc(Cc2cccc(C(F)(F)F)c2)o1)NCCc1ccccc1F,28.8*,6.7%,13.4%,60.2%,6.5%,126.2*
O=C1CNC(=S)N1C(CO)c1ccccc1 (stereo unspecified),-6.4,0.9%,10.7%,-0.9%,0.3%,-3.0
CC(C)c1ccccc1NC(=O)Nc1ccc(F)cc1F,9.9*,?,3.0%,-22.7%,-5.4%,22.8
Cc1cc(C)cc(NC(=O)CCNS(=O)(=O)c2ccc3c(c2)oc(=O)n3C)c1,1.0,42.8%,?,?,7.4%,-3.8
c1cncc(-c2nc(NCCCn3ccnc3)c3ccccc3n2)c1,7.1,?,?,-16.1%,?,-8.4
Nc1nc2ccccc2[nH]1,2.0,2.1%,5.8%,5.5%,10.6%,-7.4
CC(C#N)(NC(=O)CN1CCN(S(=O)(=O)c2cccc(F)c2)CC1)C1CC1 (stereo unspecified),/,-9.5%,/,/,/,/
CCOC(=O)C(N)CSC1CC(=O)N(CCc2ccccc2)C1=O (stereo unspecified),-1.8,46.6%,138.7%,25.5%,9.3%,-4.0
CC[C@@]1(C(=O)OC)N[C@H](CN(C)C(=O)NC(C)C)[C@@H]2C(=O)N(Cc3ccccc3)C(=O)[C@@H]21,/,-4.6%,/,/,-20.9%,/
CCOCCCNC(=O)c1ccc2c(c1)ncn2C1CCCC1,23.7*,-5.1%,-34.0%,33.4%,0.1%,28.6*
Cc1cc(NC(=O)c2ccc3nc(C)sc3c2)no1,43.1*,39.1%,?,149.0%,-7.9%,195.4*
CC(=O)COc1ccc2c(c1C)O/C(=C\c1ccco1)C2=O,82.4*,-13.4%,57.7%,69.2%,?,127.3*
Cc1cc(O)c(CN2CCN(S(=O)(=O)c3cccs3)CC2)cc1C(C)C,/,-2.1%,4.15µM*,1.65µM*,?,/
O=C1C=C(c2cccc(Cl)c2)C[C@@H](c2ccc3c(c2)OCO3)C1,/,-17.8%,?,?,?,/
O=c1ccc2c([nH]1)CCCCCCCCCC2,-1.5,-11.3%,11.8%,24.4%,17.8%,4.2
ON=C1c2ccccc2-c2ccccc21,24.5*,7.4%,49.3%,/,?,23.5*
O=C(Nc1ccc(N2CCOCC2)cc1)c1ccc([N+](=O)[O-])cc1,28.0*,-9.0%,-0.8%,54.9%,-13.3%,84.5*
